In the library only some 19% were active in any assay of this set; here they are far more common.
TDP1 cell CPT: growth inhibition of DT40 Tdp1-/-;hTDP1 cells with camptothecin (screen for TDP1 inhibitors); AID 686979; 12% of 420,000 active; chicken DT40 Tdp1-/-;hTDP1 cells + 20 nM CPT, ATP luminescence, 48 h; Potency, µM (top dose mostly 46.2 µM), for inactives: at the highest dose activity change, negative = growth inhibition, most hits filed as inhibitors; also: potency is read from the fitted curve at half-maximal effect; nearly all actives have a fitted effect of over 55% in size
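Chicken DT40 Tdp1-/- cells stably complemented with human TDP1 were seeded at 400 cells/well in medium containing 20 nM camptothecin, exposed to pin-transferred compounds, and grown at 37 °C for at least 48 hr. Viability was read as ATP luminescence.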
HT1080NT lethal: kills 2HG-producing HT-1080-NT fibrosarcoma cells | HT-1080-NT fibrosarcoma viability, CellTiter-Glo ATP luminescence, 48 h | Potency, µM (doses to about 46.1 µM), without a hit: at the top dose activity, negative = less viability, actives largely listed as cytotoxic | 1.6% of 360,000 active | AID 686970;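 also: NT is the 2HG producing partner of a matched IDH1 knockdown line; potency is read from the fitted curve at half-maximal effect; 0% = DMSO-treated cells and -100% = media-only wells without cells; nearly all actives have a fitted effect of over 55% in size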
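HT-1080-NT; 750 cells/well; 5% FBS RPMI; 48 h compound, 37 degrees C; CellTiter-Glo luminescence; curve fitting and curve-class assignment.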
HT1080 IDH1KD tx: HT-1080 IDH1 knockdown cell toxicity (counter line). HT-1080 IDH1 knockdown viability, ATP luminescence, 48 h. AID 686971. Potency, µM (series often up to 46.1 µM), inactives show at the top dose activity, negative = toxicity, hits mostly cytotoxic. 2% of 360,000 active;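 also: potency is read from the fitted curve at half-maximal effect; 0% = DMSO wells and -100% = cell-free medium wells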
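CellTiter-Glo luminescence after 48 h compound exposure at 37 degrees C of IDH1-knockdown HT-1080 cells in 5% FBS RPMI. %Activity scaled between DMSO wells and cell-free media wells, with curves fitted and assigned curve classes.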
IL-1B inflam inh: blocks inflammasome-driven IL-1 beta release | THP-1 LPS/ATP IL-1B secretion, AlphaLISA, 16 h; active compounds read low | activity change, % at 57.5 µM | 4.7% of 360,000 active | AID 743279; in the data active = activity change below about -50%; inconclusive = mostly about -30% to -49%
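THP-1 cells pretreated 1 hr with compounds (up to 57.5 uM final), then stimulated with LPS (250 ng/mL final) plus ATP (1.25 mM final); secreted IL-1B measured by AlphaLISA after 16 hr, decreased signal indicating inhibition.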
DT40 TDP1 no CPT: qHTS for Inhibitors of human tyrosyl-DNA phosphodiesterase 1 (TDP1): qHTS in cells in absence of CPT; DT40 Tdp1-/- hTDP1 cells, no CPT, ATP luminescence, 48 h; Potency, µM (doses to about 46.2 µM), for inactives: at the top dose activity change, negative = growth inhibition, most hits filed as inhibitors; 15% of 420,000 active; also: potency is read from the fitted curve at half-maximal effect; nearly all actives have a fitted effect of over 55% in size
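Growth kinetics read by CellTiter-Glo luminescence after ≥48 hr at 37 °C. Cells: DT40 Tdp1-/- stably carrying human TDP1, 400 per well, compound exposure in the absence of CPT (DMSO vehicle).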
An asterisk follows results filed as active; i = inactive; ? = inconclusive; nt = no result shown; ! = a repeat was not active. Unless noted, calls follow the shape of the dose curve; as a rule, active = well fitted curve in the direction sought with a large enough effect; inconclusive = small, poorly fitted or top-dose-only effect, or another doubt; inactive = no such curve, though single readings can be large; an effect the other way counts as inactive or inconclusive. Unless noted, % is scaled to controls: 0 for no effect and ±100 for the full control effect.

SMILES	TDP1 cell CPT	HT1080NT lethal	HT1080 IDH1KD tx	IL-1B inflam inh	DT40 TDP1 no CPT
COc1cccc(NC(=O)N2CCN3CCCCC3C2)c1 (stereo not drawn)	-18%	nt	nt	nt	2%
CN(CC(=O)Nc1c(Cl)cccc1Cl)C(=O)CCCN1C(=O)c2ccccc2C1=O	7%	9%	1%	26	-17%
O=C(c1cc(COc2ccc(F)cc2Cl)on1)N1CCN(c2cnccn2)CC1	?	13%	8%	-28	?
OCC(O)C(O)C(O)CO (stereo not drawn)	-10%	nt	nt	nt	5%
COc1ccc(C2C=C(C)Nc3nc4ccccc4n32)cc1 (stereo not drawn)	-4%	-3%	-6%	21	18µM*
Cc1ccc(C)c(NC(=O)CN(C)C(=O)c2cccc(S(=O)(=O)N3CCN(Cc4ccccc4)CC3)c2)c1	18µM*	21µM*	?	-5	12µM*
COc1ccc(N(Cc2ccccc2)N=O)cc1	9%	14%	25%	-9	-23%
CCC(COC)Oc1cc(NCc2ccccc2)c2ncn(C(C)C)c2c1 (stereo not drawn)	26µM*	?	?	-90*	18µM*
COc1cc(C2CC(=O)N(c3ccc(C)cc3)C(=O)C2)cc(OC)c1OC	1.8µM*	3.3µM*	?	36	1.8µM*
CN(Cc1nc2ccccc2c(=O)[nH]1)C(=O)c1cc(-c2ccc(Br)cc2)nc2ccccc12	?	-15%	-27%	-11	?
O=C(COC(=O)c1ccc(F)c(S(=O)(=O)N2CCOCC2)c1)NCCc1ccc(F)cc1	2%	2%	-2%	25	-2%
C=CCN1C(=O)C(C)(C)N(C(=O)c2cccc([N+](=O)[O-])c2)c2ccccc21	?	-16%	-13%	4	?
CCOC(=O)c1nc2cc3n(c(C)c-2c1C)C(C)C(CC)=C3C (stereo not drawn)	21µM*	0%	-3%	-73*	18µM*
CCCSc1nnc(-c2c[nH]c3ccccc23)n1CC	15µM*	-3%	-21%	-17	?
CC1Oc2ccccc2N(CC(=O)NC2CCCCC2)C1=O (stereo not drawn)	0%	1%	-1%	-4	-2%
COC(=O)N1CCCCC1c1cc(C(=O)Nc2ccccc2Cl)no1 (stereo not drawn)	?	?	2%	0	?
CCCNC(=O)C(C)n1nc(C)c2c(C)n(-c3ccccc3)nc2c1=O (stereo not drawn)	0%	nt	nt	nt	8%
CCN(CC(=O)NC1CCS(=O)(=O)C1)C(=O)c1cc(OC)c(OC)c(OC)c1 (stereo not drawn)	-2%	-5%	4%	30	-10%
CCN1CCN(c2ncc3c(n2)CCN(Cc2ccc(Br)s2)C3)CC1	13µM*	nt	nt	nt	10µM*
Cc1cn2c(=O)c(S(=O)(=O)Nc3ccc(F)cc3F)c(C)nc2s1	-20%	nt	nt	nt	?
O=C(c1csnn1)N1CCC2(CC1)CCN(c1ccccc1)CC2	11%	nt	nt	nt	?
CCOc1ccccc1N1CCN(C(=O)Nc2ccc(F)c(Cl)c2)CC1	?	5%	0%	-5	23µM*
Cn1c(O)c(N=NC(=O)Cn2c(C(F)(F)F)nc3ccccc32)c2ccccc21	21µM*	1%	9%	11	13µM*
Cc1cc(C)c2cc(CN(Cc3ccco3)C(=O)NCc3ccccc3)c(=O)[nH]c2c1	9%	-17%	-19%	-58*	-10%
CCOC(=O)C1(Cc2ccccc2)CCN(Cc2cccc3nccnc23)CC1	?	-11%	-3%	-64*	18µM*
SMILES	TDP1 cell CPT	HT1080NT lethal	HT1080 IDH1KD tx	IL-1B inflam inh	DT40 TDP1 no CPT
C=C[C@]1(C)C[C@@H](OC(=O)CSC(C)(C)CNC(=O)[C@H](N)C(C)C)[C@]2(C)[C@H](C)CC[C@]3(CCC(=O)[C@H]32)[C@@H](C)[C@@H]1O	0.24µM*	nt	nt	nt	0.27µM*
C=CCc1cc(OC)ccc1OCCN1CC(C)OC(C)C1 (stereo not drawn)	-14%	-1%	3%	2	-8%
O=[N+]([O-])c1c(C(Cl)Cl)nn(-c2ccccc2)c1N1CCCC1	21µM*	-4%	?	-25	?
Cc1ccccc1N=Cc1c(O)n(-c2nccs2)c(=O)c2ccccc12	?	12%	13%	-55*	?
COc1ccc(C2=NCCn3nc4ccccc4c32)cc1	-16%	-7%	?	18	-15%
Cc1ccc(C(c2c(NC(=O)c3ccco3)sc(C)c2C)N2CCOCC2)cc1 (stereo not drawn)	?	11%	1%	-3	?
NC(=O)c1ccc[n+](CC(=O)c2ccc(NC(=O)c3ccccc3)cc2)c1	2%	-2%	2%	-27	-10%
CCN(c1ccccc1)S(=O)(=O)c1cccc(C(=O)NCC(c2ccco2)N2CCCCC2)c1 (stereo not drawn)	?	-27%	?	-55*	16µM*
c1ccc(-c2[nH]ncc2CN2CCN(Cc3ccc4c(c3)OCO4)CC2)cc1	2%	14%	-1%	nt	-25%
C=CCc1cc(Cl)ccc1OCCN1CC(C)OC(C)C1 (stereo not drawn)	?	-4%	-3%	1	21µM*
COc1cccc(NC(=O)CN(C)C(=O)CCNS(=O)(=O)c2ccc(C)cc2)c1	5%	8%	9%	9	15%
CCCc1c(-c2ccc(F)cc2F)ncn1Cc1ccccc1OC	2.1µM*	18µM*	?	0	1.5µM*
Cn1ncc2c(NNC(=O)c3ccccc3Cl)ncnc21	1%	2%	-1%	1	-1%
CS(=O)(=O)N(CC(=O)N1CCOCC1)c1cccc(F)c1	10%	9%	20%	2	10%
CC1(C)Cc2c(sc3c2c(=N)n(Cc2ccco2)c(=O)n3Cc2ccccc2)CO1	18µM*	-10%	-14%	-23	?
Cc1ccc(CN2C(=O)CSCC2(C)C(=O)NCc2ccccc2)cc1 (stereo not drawn)	21µM*	14%	12%	-10	?
CCOc1nc(C)ccc1-c1noc(-c2ccccc2OC)n1	-28%	21%	11%	-9	?
Cc1cc(C)cc(NC(=O)CSc2ccc(-c3cccs3)nn2)c1	?	-19%	-28%	-72*	21µM*!
O=C(Nc1ccncc1)c1ccc2c(c1)C(=O)N(C1CCCCC1)C2=O	18µM*	-14%	?	30	23µM*
CN(Cc1ccc(Br)cc1)CC(O)COc1cccc(Br)c1 (stereo not drawn)	?	?	?	-93*	?
Cc1cccc(-c2c3c(=O)n(C)c(=O)n(C)c3cn2C(C)(C)C)c1	-19%	-22%	-8%	7	-11%
